A selection: hits, their analogues and other compounds. The true share with any hit is near 22%.
CYP2C9 act = human CYP2C9 activators, primary screen, biochemical, luminescence; recombinant CYP2C9, luciferin-H conversion; stronger effect = higher value; factor 1 = untreated enzyme, 0 = blocked; activation factor at 5 µM; 96,000 tested, 1.4% active;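 active means activation factor of 2 or more for CYP2C9 at a 5 µM dose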
Target sequence (P11712 whole entry, looked up): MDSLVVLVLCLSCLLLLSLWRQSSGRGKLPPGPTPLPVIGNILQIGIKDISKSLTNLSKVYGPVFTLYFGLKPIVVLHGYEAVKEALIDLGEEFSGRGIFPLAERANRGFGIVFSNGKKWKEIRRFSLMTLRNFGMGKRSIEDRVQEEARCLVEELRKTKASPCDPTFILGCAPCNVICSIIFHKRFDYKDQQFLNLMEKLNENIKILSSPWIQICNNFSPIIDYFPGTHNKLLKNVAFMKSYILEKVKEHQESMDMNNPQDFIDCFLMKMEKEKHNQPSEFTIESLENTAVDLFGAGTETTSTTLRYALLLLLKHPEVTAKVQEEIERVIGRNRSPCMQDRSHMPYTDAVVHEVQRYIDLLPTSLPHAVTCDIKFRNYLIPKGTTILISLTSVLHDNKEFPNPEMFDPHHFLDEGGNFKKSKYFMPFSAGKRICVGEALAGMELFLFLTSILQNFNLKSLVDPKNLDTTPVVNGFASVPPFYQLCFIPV
CYP2C9 inhib = blockers of cytochrome P450 2C9 activity – biochemical, luminescence, ADME assay, primary screen | CYP2C9 Supersomes, luciferin-H conversion | 96,000 tested, 20% active | P11712 | inhibition, % at 5 µM;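 active means blocking of liver enzyme CYP2C9 beyond about 50% at 5 µM, limit read from the data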
Measles CPE = compounds protecting cells from measles virus cytopathic effect, primary screen, measles RdRp inhibitor project, single point, MLSMR library, absorbance; 140,000 tested, 1.5% active; protection (pct of control), % at 4 µM; Measles virus-infected cells, CPE protection; AID 841, 2007; in the data active means protection mostly above about 24%, no sharp cut-off; inactive means mostly below about 26%
CYP2C19 inhib = blockers of cytochrome P450 2C19 activity – biochemical, luminescence, ADME assay, primary screen. P33261. CYP2C19 Supersomes, luciferin-H EGE luminescence, 30 min. inhibition, % at 5 µM. 96,000 tested, 21% active. AID 778, 2007;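 active means CYP2C19 inhibition above a set limit at 5 µM in the primary screen, cut at about 50% in these data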
CYP2C19 activ = human CYP2C19 activators, primary screen, biochemical, luminescence; Cytochrome P450 2C19 (Homo sapiens), P33261; recombinant CYP2C19, luciferin-H EGE luminescence; stronger effect = higher value; 0 = fully inhibited enzyme, 1 = untreated enzyme; activation factor at 5 µM; 96,000 tested, under 10 active; AID 1025, 2008;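 active means activation factor of at least 2 at 5 µM in the primary screen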
Of the large screens only hits and unclear results are named; the others gave an inactive call.

Cc1nc2sc(C(c3ccccc3)N3CCN(C(=O)c4ccco4)CC3)c(O)n2n1 (configuration not stated)	none (no result: CYP2C9 act, CYP2C9 inhib, CYP2C19 inhib, CYP2C19 activ)
COc1ccc(Cc2nnc(NC(=O)CSc3ccccc3)s2)cc1OC	none (no result: CYP2C9 act, CYP2C9 inhib, CYP2C19 inhib, CYP2C19 activ)
O=C(/C=C/c1cccs1)Nc1nc(-c2ccccc2)cs1	CYP2C9 inhib 85, CYP2C19 inhib 70
COCCn1nnnc1C(c1ccccc1)N1CCN(c2ccccc2)CC1 (configuration not stated)	none (no result: CYP2C9 act, CYP2C9 inhib, CYP2C19 inhib, CYP2C19 activ)
COC(=O)c1[nH]c2ccc(Br)cc2c1NC(=O)CN1CCN(C2CCCCC2)CC1	none
CC(=NCCc1ccccc1)C1=C(O)COC1=O	none
COc1ccc(S(=O)(=O)NCCSC(C)(C)C)cc1Cl	CYP2C9 act 2.9
C=CCSC1=C(C#N)C(c2cccc(OC)c2)CC(=O)N1 (configuration not stated)	CYP2C19 inhib 52
Cc1cc(C)nc(N2CCCC(C(=O)Nc3ccc4c(c3)OCCO4)C2)n1 (configuration not stated)	none
CCc1cn(S(=O)(=O)c2ccccc2OC)nc1N	CYP2C19 inhib 50.0
Cc1nnc(NC(=O)CSc2nnc(Cc3ccccc3)n2-c2ccccc2)s1	none
CCOC(=O)c1[nH]c2c(c1C)C(=O)CC(c1ccco1)C2 (configuration not stated)	CYP2C9 inhib 60
CCCCc1oc2c(c(=O)c1C)C(=O)CC(c1ccccc1)C2 (configuration not stated)	CYP2C9 inhib 78, CYP2C19 inhib 100
C=CCOn1c(=O)c(=O)n(OCc2ccccc2)c2ccccc21	CYP2C19 inhib 97
O=C(Nc1ccccc1)c1ccc(S(=O)(=O)N2CCOCC2)cc1	none
CCOC(=O)c1cccc(NC(=O)CSc2nc3cccnc3n2C)c1	CYP2C19 inhib 58
COc1ccc(CN(C2CCCC2)S(=O)(=O)c2ccc(-n3cnnn3)c(OC)c2)cc1OC	none
Cc1cc(Nc2ccc(F)cc2F)n2nc(C)nc2n1	none (no result: CYP2C9 act, CYP2C9 inhib, CYP2C19 inhib, CYP2C19 activ)
CC1=CC(C)(C)N(C(=O)CSc2ncn[nH]2)c2ccccc21	none
O=C1c2oc3ccc(F)cc3c(=O)c2C(c2ccncc2)N1CCN1CCOCC1 (configuration not stated)	none (no result: Measles CPE)
CCN(CC)S(=O)(=O)c1ccc(S(=O)(=O)N(CC(=O)Nc2ccccc2)Cc2ccco2)cc1	none (no result: CYP2C9 act, CYP2C9 inhib, CYP2C19 inhib, CYP2C19 activ)
CCc1nnc(NC(=O)CSc2nnc(COc3ccc(C)cc3)n2-c2ccccc2)s1	none
CN1CCN(c2nc(-c3ccccc3)cc(C(F)(F)F)n2)CC1	CYP2C19 inhib 50.0
CCOC(=O)C(/C=N/c1cc(C)nn1-c1ccccc1)=C(\C)O	CYP2C9 inhib 70, CYP2C19 inhib 59
Cc1cc(C)cc(NC(=O)CSc2nc3c(c(=O)n2C)SC(C)C3)c1 (configuration not stated)	none
Cc1ccc(S(=O)(=O)NC(C)(C)CSc2nncn2N)cc1	CYP2C19 inhib 59
O=C(CSc1nnc(-c2cnccn2)n1Cc1ccco1)c1ccc(Cl)cc1	CYP2C9 inhib 59
CCOc1ccccc1N(CC(=O)NC1CCCC1)C(=O)CCC(=O)Nc1cc(C)on1	CYP2C9 inhib 83.4, CYP2C19 inhib 83.4
COC(=O)c1ccc(-c2ccco2)n1Cc1cc(C)ccc1C	none
Clc1ccc(-c2c[n+](Cc3cccc(Cl)c3)c3n2CCC3)cc1	none (no result: CYP2C9 act, CYP2C9 inhib, CYP2C19 inhib, CYP2C19 activ)
Nc1nnc(Cc2c[nH]c3ccccc23)s1	none
O=C(Nc1c(-c2ccccc2)nc2ccc(Cl)cn12)c1cccs1	none (no result: CYP2C9 act, CYP2C9 inhib, CYP2C19 inhib, CYP2C19 activ)
COc1ccc(CCNC(=O)CN2CCOc3ccccc32)cc1OC	none (no result: CYP2C9 act, CYP2C9 inhib, CYP2C19 inhib, CYP2C19 activ)
COC(=O)C(NNc1ccccc1)(NC(=O)c1cccc(F)c1)C(F)(F)F (configuration not stated)	CYP2C9 inhib 84, CYP2C19 inhib 83
CCCC1=C(C(=O)OCC)C(c2cc(Cl)cc(OC)c2OCc2ccccc2)NC(=O)N1 (configuration not stated)	CYP2C9 inhib 64, CYP2C19 inhib 50
COc1ccc(CN2C(=O)c3ccccc3C(/C=N\OCc3ccc(C)cc3)C2=O)cc1 (configuration not stated)	CYP2C9 inhib 73
CCOc1ccc(NC(=S)NCCCN2CCN(C3CCCCC3)CC2)cc1	none (no result: CYP2C9 act, CYP2C9 inhib, CYP2C19 inhib, CYP2C19 activ)
O=C(COc1ccccc1Cl)N1CCN(c2ncccn2)CC1	CYP2C19 inhib 92
Cc1cccc(NC(=O)c2ccc(-n3cccn3)c([N+](=O)[O-])c2)c1	none
CC1CCCC(C)N1C(=O)CSc1nc2ccccc2s1 (configuration not stated)	CYP2C9 inhib 61, CYP2C19 inhib 86
CC(Oc1ccc(Cl)cc1Cl)c1nc(-c2ccc(NC(=O)c3cccnc3)cc2)no1 (configuration not stated)	CYP2C9 inhib 96, CYP2C19 inhib 64
CCOc1ccc(-n2cccc2C=O)cc1	none (no result: CYP2C9 act, CYP2C9 inhib, CYP2C19 inhib, CYP2C19 activ)
O=C1CC(c2ccccc2)Cc2nc(NCc3ccco3)ncc21 (configuration not stated)	CYP2C9 inhib 51.1
CC(C)c1cc(C(N)=O)c(NC(=O)C2CCC2)s1	CYP2C9 inhib 55, CYP2C19 inhib 57
O=C(Cc1ccc(-n2cccc2)cc1)NC1CCCCC1	CYP2C9 inhib 69, CYP2C19 inhib 55
O=C(NNc1cccc(Cl)n1)Nc1ccccc1	none
COc1ccccc1NC(c1cccnc1)c1ccc2cccnc2c1O (configuration not stated)	none (no result: CYP2C9 act, CYP2C9 inhib, CYP2C19 inhib, CYP2C19 activ)
Cc1cc(C(=O)CSc2nn3c(=O)c(C(C)(C)C)nnc3s2)c(C)n1-c1ccc(F)cc1	CYP2C9 inhib 58
Cc1ccc(NC(=O)C(=O)NCc2ccc(/C=C(/C#N)C(=O)NCc3cccnc3)o2)cc1C	none (no result: CYP2C9 act, CYP2C9 inhib, CYP2C19 inhib, CYP2C19 activ)
COC(=O)C1(O)CC(CC(C)C)=NN1C(=O)c1ccccc1 (configuration not stated)	none
O=C1c2ccccc2C(=O)C1c1nccc2ccccc12	CYP2C9 inhib 57.7
Cc1ccc(S(=O)(=O)CNC(=S)c2ccc3ccccc3c2)cc1	CYP2C9 inhib 60, CYP2C19 inhib 60
COc1ccc(P(=O)(COc2ccc([N+](=O)[O-])cc2)c2ccc(OC)cc2)cc1	none (no result: CYP2C9 act, CYP2C9 inhib, CYP2C19 inhib, CYP2C19 activ)
CCOc1ccc(N/C(C)=C/C(=O)c2ccc(C)o2)cc1	CYP2C19 inhib 52
O=C1OCCC1Sc1nnnn1-c1ccccc1 (configuration not stated)	CYP2C19 inhib 87.9
O=C(/C=C/c1ccccc1)Nn1cnc2ccccc2c1=O	none (no result: CYP2C9 act, CYP2C9 inhib, CYP2C19 inhib, CYP2C19 activ)
O=C(Cn1nc(-c2ccc(Cl)cc2)c2ccccc2c1=O)Nc1cccnc1	CYP2C9 inhib 59
O=C(NCCC1=CCCCC1)c1ccc(F)cc1	none (no result: CYP2C9 act, CYP2C9 inhib, CYP2C19 inhib, CYP2C19 activ)
Clc1ccccc1C1SCC2Nc3ccccc3CN21 (configuration not stated)	CYP2C9 inhib 53, CYP2C19 inhib 87

High-throughput results deposited in PubChem BioAssay by several laboratories.
